# According to PubChem BioAssay AID1203 (The Scripps Research Institute Molecular Screening Center, 2008):
# Among all 200,000 compounds or so, about 80 (0.04%) were called active. The full list was thinned out, with actives kept by preference. A number with no mark means an inactive call.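 Rule for the calls: active = activation above the mean across all tested compounds plus 3 SD, cutoff set per campaign (cut at about 5.5% in these data); inactive = the rest.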
# Assay: Hsp70 transcriptional activators, primary screen, cell-based, HeLa, Hsp70 promoter luciferase, luminescence, 10 µM (AID 1203);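 note: 100% = MG132 at 30 µM as the positive control and 0% = DMSO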
# Settings: HeLa Hsp70 promoter luciferase reporter, at 10 µM, stronger effect = higher value, scaled: vehicle 0, proteasome-inhibitor control 100%
row,SMILES,activation
1,CCOC(=O)c1c(NC(=S)NC(=O)/C=C/c2cccs2)sc(C)c1C,-0.28%
2,CCCC(C)C(=O)NCc1ccncc1 (stereo not drawn),0.15%
3,COc1ccc(/C=C/C(=O)Nc2ccc(C34CC5CC(CC(O)(C5)C3)C4)cc2)cc1OC,0.8%
4,O=S(=O)(c1ccc2c(c1)OCCO2)N1CCc2ccccc21,0.08%
5,CC(=O)Nc1ccc(OCC(=O)NCc2ccc(C)cc2)cc1,-0.17%
6,CCN(CC)CCN(C(=O)c1cccc([N+](=O)[O-])c1)c1nc2ccc(OC)cc2s1,-0.15%
7,Cc1ccc(CN2CCN(Cc3cccc(C)n3)CC2CCO)cc1 (stereo not drawn),0.01%
8,O=C(NCc1ccccc1Cl)C1CCC(CNc2c(N3CCCCC3)c(=O)c2=O)CC1 (stereo not drawn),0.08%
9,O=C(CN1C(=O)NC2(CCCC2)C1=O)NCC1CCCO1 (stereo not drawn),0.18%
10,C/C(CC(=O)N1CCN(C=O)CC1)=N\NC(=O)c1ccc(Br)cc1,-0.22%
11,Cc1nnc(SCC(=O)NNC(=O)c2ccc(Cl)cc2)n1CC1CCCO1 (stereo not drawn),-0.36%
12,NS(=O)(=O)c1ccc(CCNC(=S)Nc2ccc(S(N)(=O)=O)cc2)cc1,0.04%
13,O=C(O)c1n[nH]nc1-c1ccccc1,-0.44%
14,CCOC(=O)NN1C(=O)c2ccccc2NC1c1ccccc1O (stereo not drawn),-0.07%
15,CC(C)CN(C(=O)CN1CCN(S(=O)(=O)c2ccccc2)CC1)c1c(N)n(CC(C)C)c(=O)[nH]c1=O,0.23%
16,CCOc1ccc(N2CC(C(=O)NCCN3C(=O)S/C(=C\c4cccnc4)C3=O)CC2=O)cc1 (stereo not drawn),-0.14%
17,COc1ccc(-c2nc(N)sc2C2(O)C(=O)Nc3c(Br)cc(F)cc32)cc1OC (stereo not drawn),-0.09%
18,Cc1cc(C)c2[nH]c(=O)c(CN(Cc3ccccc3)C(=S)NCCCN(C)C)cc2c1,-0.22%
19,COc1ccc(Cn2c(=O)cc(C)[nH]c2=S)cc1,0.13%
20,Cc1ccc(NC(=O)c2cccnc2C(=O)Nc2ccc(C)cc2)cc1,-0.14%

row,SMILES,activation
1,Cc1cc(C)c(OCCN2CC(C)OC(C)C2)c(Br)c1 (stereo not drawn),-0.19%
2,O=S(=O)(c1ccc(F)cc1)n1ccc(-c2cnc(-c3ccccc3)s2)n1,-0.1%
3,Cn1c(=O)cc(OCC(=O)N2CCN(c3ccccc3F)CC2)c2ccccc21,0.82%
4,Cc1cccc(NC(=O)Cn2c(=O)n(Cc3ccccc3)c(=O)c3c(C)c(C)sc32)c1,-0.2%
5,C/C(=N\NC(=O)CNc1cccc2ccccc12)c1ccc(Br)s1,-0.39%
6,CCOCCCNC(=O)C(NC(=O)c1ccccc1O)c1ccccc1 (stereo not drawn),-0.12%
7,CCc1ccccc1NC(=O)CN(C)C(=O)COc1ccc(C)nc1[N+](=O)[O-],-0.28%
8,CCOC(=O)C/C(C)=N\Nc1ccc([N+](=O)[O-])cc1[N+](=O)[O-],0.04%
9,O=C(Nc1ccccc1Cl)c1ccc2nsnc2c1,0.16%
10,COc1ccc(C)cc1S(=O)(=O)N(CC(=O)Nc1cccc([N+](=O)[O-])c1)c1ccc(C)cc1,-0.49%
11,CCOc1ccc(C(CC(=O)O)n2cnnn2)cc1OC (stereo not drawn),-0.16%
12,Cc1ccc(N2C(=O)C(NC(=O)c3c(F)cccc3F)(C(F)(F)F)C3=C2CC(C)(C)CC3=O)cc1 (stereo not drawn),-0.33%
13,O=C(CN1CCCCC1)Nc1ccccc1Cl,-0.18%
14,Cc1ccc(N(C(=O)c2sc(C)nc2C)C(C(=O)NC(C)(C)C)c2ccncc2)cc1 (stereo not drawn),-0.38%
15,O=C(CCCN1C(=O)/C(=C/c2ccccc2)SC1=S)Nc1ccc(O)cc1,-0.12%
16,COc1ccc(CC(=O)Nc2cc(S(=O)(=O)N3CCCCC3)ccc2N2CCN(C)CC2)cc1,-0.39%
17,Cn1nc(C(F)(F)F)c2cc(C(=O)N3CCOCC3)sc21,0.19%
18,COc1ccc(NC(=S)Nc2ccccc2Cl)cn1,-0.12%
19,COc1ccc(CS(=O)/C(Cl)=C(/Cl)C(=O)Nc2ccc(OC)nc2)cc1 (stereo not drawn),20% (active)
20,COc1ccc(CC(NC(C)=O)C(=O)NC2CCN(C(=O)c3ccc(OC)c(OC)c3)CC2)cc1OC (stereo not drawn),-0.19%

row,SMILES,activation
1,CCNC(=O)NNC(=O)C1CC(c2cccs2)=NO1 (stereo not drawn),-0.44%
2,Cc1cccc(OCC(O)CN2CCN(CCN3C(=O)c4cccc5cccc(c45)C3=O)CC2)c1C (stereo not drawn),-0.21%
3,O=C(Nc1ccccc1F)c1ccccc1-c1ccc(C(F)(F)F)cc1,-0.36%
4,CC(C)c1ccc(C2C(C#N)=C(N)Oc3c2oc(CO)cc3=O)cc1 (stereo not drawn),-0.2%
5,CC(OC(=O)c1ccccc1OCc1ccc(Cl)cc1)C(N)=O (stereo not drawn),-0.14%
6,O=[N+]([O-])c1cccc(C2=NCCS2)c1,-0.29%
7,CC(C)Oc1ccccc1C(=O)NC(CO)C(=O)O (stereo not drawn),0.09%
8,COCCNC(=S)N(Cc1cccnc1)Cc1ccc(OC)c(OC)c1,-0.35%
9,CC(=O)c1ccc(NC(=S)N(Cc2ccccc2)C(C)C2CC2)cc1 (stereo not drawn),-0.19%
10,CCN(CC)C(=O)C(=O)Nc1cccc(Br)c1,-0.16%
11,COc1ccc(OCC(O)CNC(=O)Nc2ccc(Cl)cc2)cc1 (stereo not drawn),-0.12%
12,COc1ccc(C/C(C)=N/NC(=O)c2ccncc2)cc1,-0.08%
13,COc1ccc(CCNC(=O)CSc2nnc3ccc(-c4ccncc4)nn23)cc1,-0.16%
14,CC1CCN(C(=S)c2cccc([N+](=O)[O-])c2)CC1,-0.04%
15,C/C(=N\NC(=O)CCn1nc(C)cc1C)C(C)(C)C,-0.13%
16,CC(=O)Nc1nc2ccccc2n1Cc1ccc(C)cc1,-0.13%
17,O=C(CC1C(=O)NCCN1Cc1ccc(-c2ccccc2)cc1)NCc1ccncc1 (stereo not drawn),-0.07%
18,CCC(=O)NC(Nc1cc(C)ccn1)(C(F)(F)F)C(F)(F)F,-0.11%
